# Measured values reported in PubChem BioAssay AID652017 (The Scripps Research Institute Molecular Screening Center, 2013).
# In all, about 370,000 compounds went through this assay and about 3,800 (1%) were called active. The list comes from a sample in which actives are over-represented; it also holds similar structures and randomly drawn compounds. A number with no mark means an inactive call. Rule as the data show it: active = activation above about 7.8%; inactive = the rest.
# Assay: SMARCA2 (BRM) function activators, primary screen, cell-based, luminescence, high throughput (AID 652017);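 also: 0% = vehicle wells and 100% = reference activator wells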
# Details: MG213 cells, MMTV-luciferase reporter, dexamethasone, overnight; at 9.1 µM; stronger effect = higher value
row,SMILES,activation
1,CCOC(=O)c1cccc(NC(=O)CN(C)S(=O)(=O)c2ccc(-c3cocn3)s2)c1,-7.26%
2,O=C(CCNS(=O)(=O)c1ccccc1)NCCCc1ccccc1,-1.66%
3,CNC(=O)CN1C(=O)NC(c2ccccc2)(c2ccccc2)C1=O,-2.01%
4,C=CCN(C)CC#Cc1ccccc1,0.78%
5,CCOC(=O)[C@]12CCCC3=C1N(CCC3)C(=O)[C@@H](CC(=O)NCc1cccs1)C2,-4.78%
6,CCCCn1nc(C(=O)Nc2cccc(C(=O)NC3CC3)c2)c2ccccc2c1=O,1.35%
7,CC(C)N1CCCCC(NC(=O)c2ccc3ccccc3c2)C1=O (configuration not stated),-1.33%
8,CC1CCCCN1C(=O)CCS(=O)(=O)Cc1ccccc1 (configuration not stated),-2.25%
9,CC(CCN1CCC(C(O)(c2ccccc2)c2ccccc2)CC1)Oc1ccc(Cl)cc1 (configuration not stated),-5.29%
10,CCOC(=O)[C@]12CCCCC/C=C\1N(Cc1ccc(OC)cc1)C(=O)[C@H]2CC(=O)NCCCN1CCCC1=O,-2.38%
11,Cc1nnc(NC(=O)CSc2nccn2-c2cccc(C)c2C)s1,-0.75%
12,COC(=O)c1ccc(/C=N/N2C(C)CCCC2C)cc1 (configuration not stated),-1.42%
13,COCn1c(COc2ccccc2)nc2ccccc21,9.21% (active)
14,COc1ccc(S(=O)(=O)N(C)C[C@H]2Oc3c(NC(=O)Nc4ccc5c(c4)OCO5)cccc3C(=O)N([C@H](C)CO)C[C@@H]2C)cc1,-0.71%
15,O=C(NCc1ccccc1)c1onc(CSc2nc3ccccc3[nH]2)c1C(=O)NCc1ccccc1,-0.17%
16,O=C(Cn1nc(CNc2ccc(Cl)cc2)[n+]2c1CCCCC2)c1ccc(Cl)cc1,-6.64%
17,Cc1ccc(-c2nc3ccc(Cl)cn3c2Cc2ccccc2)cc1,10.1% (active)
18,COc1ccc(-n2c(SCC(=O)NC3CCCC3)nnc2-c2ccncc2)cc1,-4.56%
19,CC(=O)c1ccc(S(=O)(=O)Nc2ccc(C(=O)NCC(c3ccccc3)N(C)C)cc2)cc1 (configuration not stated),5.98%

row,SMILES,activation
1,C[C@H]1CN([C@@H](C)CO)C(=O)Cc2cc(NS(C)(=O)=O)ccc2O[C@@H]1CN(C)CC1CC1,0.45%
2,CN(C(=O)c1cccc(NC(=O)Cc2cccc([N+](=O)[O-])c2)c1)C1CCCCC1,-2.39%
3,COc1ccc(N2CC(C(=O)N[C@@H](C)C(=O)N3CCCCC3)CC2=O)cc1 (some centres not stated),1.33%
4,O=C(Nc1ccccn1)C1CCN(S(=O)(=O)c2ccc3c(c2)OCCO3)CC1,-2.23%
5,CC1=NNC(=O)C1CC(=O)N/N=C/c1ccncc1 (configuration not stated),-3.81%
6,Cc1cccc(C(=O)N2CCN(S(=O)(=O)N3CCCCC3)CC2)c1,3.31%
7,CC(C)(C)c1ccc(NC(=O)NCc2ccco2)cc1,8.76% (active)
8,Cc1ccc(S(=O)(=O)NC2CCCCCC2)cc1C(N)=O,-2.18%
9,Cc1noc(C)c1/C=N/Nc1ccc2ccccc2n1,9.44% (active)
10,COc1ccc(-c2nc3n(c(=O)c2C#N)CCS3)c(OC)c1,-2.7%
11,Cc1ccsc1C(=O)NC1CCCCC1C (configuration not stated),-1.24%
12,COc1cccc(CNC(=O)CNS(=O)(=O)c2ccc3nc(C)sc3c2)c1OC,-2.54%
13,CCn1c2ccc(F)cc2c2nnc(SCCN3CCOCC3)nc21,0.99%
14,O=C(C[C@H]1CC[C@@H](NC(=O)c2ccncc2)[C@@H](CO)O1)NCC1CC1,-1.73%
15,O=C(CSc1nc2ccccc2c(=O)n1-c1ccccc1F)N1CCOCC1,-2.52%
16,O=S1(=O)c2ccc(Br)cc2OC[C@@H](Cc2ccccc2)N1Cc1cn(Cc2ccco2)nn1,-0.61%
17,O=C1/C(=C\c2ccc([N+](=O)[O-])cc2)CS(=O)(=O)C/C1=C/c1ccc([N+](=O)[O-])cc1,16.5% (active)
18,Cc1cc(OC(=O)c2ccc(OC(C)C)cc2)c([N+](=O)[O-])c(=O)[nH]1,-2.6%
19,CN1CCN(CCCNC(=O)c2ccc(/C=C3\Oc4ccccc4N(Cc4ccc(Cl)cc4)C3=O)cc2)CC1,10.6% (active)

row,SMILES,activation
1,CC(C)Oc1ccc(C(=O)NCC(=O)Nc2ccc3c(c2)CCC3)cc1,5.66%
2,C=CCOc1ccc(Cl)cc1CNCCCN1CCOCC1,-1.83%
3,O=C(O)c1ccc(NC(=O)c2ccc(COc3ccc(Cl)cc3)o2)cc1,-1.89%
4,N#Cc1ccccc1NC(=O)c1cccc(COc2ccc(Cl)cc2Cl)c1,9.56% (active)
5,CCOC(=O)c1nnn(CC(=O)Nc2cccc(F)c2)c1C(=O)OCC,-2.09%
6,Cc1ccc(NC(=O)c2cnc(SCC(=O)NCC3CCCO3)n(C)c2=O)cc1 (configuration not stated),8.79% (active)
7,O=C(OC12CC3CC(CC(C3)C1)C2)c1ccc(NCc2cc(O)ccc2O)cc1,-10.6%
8,S=C(NCCCc1cnc[nH]1)NCCCN(Cc1ccc(Cl)c(Cl)c1)c1ccc(Br)cn1,-3.8%
9,CN(CCc1ccccc1)C(=O)Cn1nc(-c2ccccc2)ccc1=O,-2.33%
10,C[C@@H]1ON(C)[C@H]2C[C@H]3c4[nH]c5cccc(-c6ccc7c(c6)OCO7)c5c4CCN3C[C@@H]12,-5.68%
11,CCOc1ccc(-c2c(C)n([O-])c3c([n+]2=O)CCCC3)cc1,0.92%
12,COC(=O)[C@]12C[C@H](CC(=O)NCc3ccc(C)o3)C(=O)N(CCC3=CCCCC3)C1=C[C@H](C(C)(C)C)O[C@@H]2C,3.47%
13,CO/N=C/CC(=O)c1ccc(OC)cc1,4.21%
14,Nc1[nH]c(/C=C2/CCCCC2n2[nH]c(=O)n(-c3ccccc3)c2=O)c(Cc2ccccc2)[n+]1Cc1ccccc1 (configuration not stated),-4.04%
15,Cc1ccc(S(=O)(=O)NC(C)C(=O)NCc2ccc(Cl)cc2)cc1 (configuration not stated),8.48% (active)
16,CCOC(=O)N1CCN(C(=O)C[C@H]2C[C@@]3(C(=O)OC)C(=C[C@H](C(C)(C)C)O[C@@H]3C)N(Cc3ccc(Cl)cc3Cl)C2=O)CC1,-4.25%
17,O=S1(=O)CCC(NC(=S)SCc2ccccc2Br)C1 (configuration not stated),-1.67%
18,Cc1ccc(C(=O)C2CCN(CC(=O)NCCC(C)C)CC2)cc1,-3.11%
19,C=CCn1c(=O)c2ccccc2n2c(SCC(=O)N3CCCc4ccccc43)nnc12,1.43%
